eIF4E 4G PPI = blocks eIF4E binding to eIF4G; P63073+Q04637; 220,000 tested, 0.37% active; TR-FRET eIF4E-eIF4GI(517-606) binding, 2 h; AID 782; inhibition, % at 21.7 µM;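 further: 0% = full FRET control wells and 100% = background wells lacking eIF4GI fragment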
14-3-3 Bad inh = disrupts binding of bovine 14-3-3 zeta to phospho-Bad peptide | TR-FRET 14-3-3zeta/Dy647-pBad peptide displacement, 1 h | inhibition, % at 21.7 µM | 220,000 tested, 0.71% active;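 active means inhibition above about 70%, limit read from the data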;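 further: 0% = full 14-3-3 plus peptide FRET controls and 100% = background without 14-3-3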
Target sequence (P63103 whole entry, looked up): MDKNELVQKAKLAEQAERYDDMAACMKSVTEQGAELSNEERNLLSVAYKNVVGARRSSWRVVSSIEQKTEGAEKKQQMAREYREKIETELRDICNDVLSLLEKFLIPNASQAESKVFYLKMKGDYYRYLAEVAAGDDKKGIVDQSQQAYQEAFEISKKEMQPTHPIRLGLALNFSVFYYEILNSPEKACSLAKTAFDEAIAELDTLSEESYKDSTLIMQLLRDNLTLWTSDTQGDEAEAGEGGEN
SUMO HTRF inh = SUMOylation inhibition. P63279. HTRF SUMOylation assay, SAE1/SAE2 + UBC9, in vitro. inhibition, % at 35 µM. 290,000 tested, 0.36% active; in the data active means inhibition above about 50%, passing the limit was not always enough; inconclusive means no clear call, values can overlap the other calls
Target sequence (P63279 whole entry, looked up): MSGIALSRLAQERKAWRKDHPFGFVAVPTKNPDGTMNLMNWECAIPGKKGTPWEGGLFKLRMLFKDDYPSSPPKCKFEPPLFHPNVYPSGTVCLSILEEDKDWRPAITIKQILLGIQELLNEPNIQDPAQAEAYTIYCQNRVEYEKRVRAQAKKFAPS
p47phox inh = blocks human p47phox regulatory protein of NADPH oxidases | P14598 | p47phox/p22phox peptide binding, fluorescence polarization, 2 h | inhibition, % at 24.7 µM | 220,000 tested, 0.53% active | AID 1274;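 further: 0% = p47phox with labelled peptide and 100% = labelled peptide alone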
Numbers without * were called inactive; u = inconclusive; x = not tested or not shown; ! = a repeat was not active; [ ] = dose if it differs, or a comment. This is a sample that favours compounds with a hit; in the whole collection about 1.3% have one here.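 How the source made its calls, unless noted: active means inhibition above about 30% (limit read from the data); inactive means the rest.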

SMILES | eIF4E 4G PPI | 14-3-3 Bad inh | SUMO HTRF inh | p47phox inh
CC(C)=CC(=O)N1CC[C@@H](N2CCN(c3ccccc3F)CC2)[C@H](O)C1 | x | x | -1 | x
CC(=O)N(C)c1ccc(N=NC2C(=O)N(C(N)=S)N=C2C)cc1 (configuration not stated) | x | x | 10 | x
O=C1c2ccccc2-c2onc3ccc(N4CCCC4)c1c23 | 34* | 25 | -52 | -229
COCCNC(=O)CSc1nc2cc(OC)c(OC)cc2c(=O)n1CCc1ccc(S(N)(=O)=O)cc1 | -1 | 16 | 9 | 8
COc1cc(CC(=O)OCC(=O)Nc2ccc(Cl)c(S(=O)(=O)N(C)C)c2)cc(OC)c1OC | -5 | -8 | 6 | 34*
NS(=O)(=O)c1ccc(NC(=O)c2ccccc2C(=O)N2CCCCC2)cc1 | 1 | -5 | 6 | -6
O=C(Nc1cc(Cl)cc(Cl)c1)C1CCCC1 | x | x | -11 | x
O=C1NC(=Nc2ccc(Cl)cc2)/C(=C/c2ccco2)S1 | 20 | 81*[fluorescence artefact?] | 34 | -14
COCCn1c(SCC(=O)N2CCCc3ccccc32)nc2ccccc2c1=O | 8 | 1 | 0 | 68*
COc1ccc(C2/C=C\CN(C(=O)c3ccccc3)[C@H](Cc3ccccc3)C(=O)N2Cc2ccc(F)cc2)cc1 (some centres not stated) | 60* | -5 | -10 | -28
NC(=O)C1CCN(C(=O)COc2ccc(Nc3ccccc3)cc2)CC1 | 96* | -2 | 17 | -1
O=C(c1ccccc1F)N(Cc1ccc2c(c1)OCO2)Cc1cc2cc3c(cc2n2nnnc12)OCO3 | -18 | 0 | 10 | -20
Cc1ccc(NC(=O)/C(C#N)=C/c2cn(CC(=O)NCc3ccco3)c3ccccc23)cc1C | 3 | 6 | 62* | -14
Cc1cccc(Oc2cc(N)cc([N+](=O)[O-])c2)c1 | 7 | 15 | -10 | -5
Cc1ccc2nc(-c3cccc(NC(=O)c4ccc5c(c4)OCCO5)c3)oc2c1 | -19 | 26 | 18 | -49
O=C(/C=C/Nc1ccc(S(=O)(=O)Nc2ncccn2)cc1)c1ccc2ccccc2c1 | 0 | -13 | 36 | -31
CCN(C(=O)C1CCCCC1)c1nnc(-c2cccnc2)s1 | 1 | 77* | 5 | -3
COC1=CC(=O)CC(C)C12Oc1c(Cl)c(OC)cc(OC)c1C2=O (configuration not stated) | 4 | 77* | 3 | -6
Cc1cc(NC(=O)CSc2nc3cc(C(=O)NCCCOC(C)C)ccc3c(=O)n2Cc2ccco2)no1 | 2 | 12 | 50* | 4
O=S(=O)(O)c1cccc2c(N=Nc3ccc(O)c4ncccc34)cccc12 | x | x | 90* | x
O=C(/N=C1\NC(=O)C(F)(C(F)(F)F)S1)NC1CCCCC1 (configuration not stated) | 44* | 42 | 21 | -9
O=C(c1cccn2c(=O)c3cc(Cl)ccc3nc12)N1CCOCC1 | x | x | 52* | 2
CCc1nnc(NC(=O)CSc2nc3cc(OC)ccc3cc2C)s1 | 1 | -1 | -2 | -5
O=C(CSc1nnc(Cc2cccs2)n1-c1ccccc1)Nc1ccc2c(c1)OCCO2 | -1 | -4 | 8 | -9
O=C1C(Cl)=C(N2CCCCC2)C(=O)C(Cl)=C1c1cnc(N2CCCCC2)s1 | 37*[fluorescence artefact?] | 27 | 59* | 10
SMILES | eIF4E 4G PPI | 14-3-3 Bad inh | SUMO HTRF inh | p47phox inh
O=C1C2C3C=CC(C2C(=O)N1c1ccc(O)cc1)C1C2C(=O)N(c4ccc(O)cc4)C(=O)C2C31 (configuration not stated) | -4 | 0 | 12 | 34*
CCc1nc(Nc2ccc(O)cc2)c2oc3ccccc3c2n1 | x | x | 9 | x
CCOC(=O)c1c(N)sc2c(O)c(Br)ccc12 | 39*[fluorescence artefact?] | 64 | -5 | -3
CCOC(=O)C1=C(C)NC(SC)=C(C#N)C1CC(C)C (configuration not stated) | 44* | -3 | 1 | 0
CC(=O)Nc1nc(CCN2C(=O)c3ccccc3C2=O)cs1 | 0 | 7 | 14 | 45*
COc1cc(-c2ccc(Nc3ccccc3C(=O)O)c(OC)c2)ccc1Nc1ccccc1C(=O)O | 78* | 97* | u | -2
CCN(c1cccc(C)c1)S(=O)(=O)c1cnc[nH]1 | 1 | 12 | 1 | -7
Cn1c2ccccc2c(=O)c2c(=O)n(C3CCCCCC3)c(C3CCCCC3)nc21 | 12 | 87* | -11 | 45*
O=C(NC1CCCCC1)C1CCN(c2cnccn2)CC1 | 40* | -11 | 4 | 3
COc1ccc(-c2csc(NC(=O)CSc3nnc(Nc4ccccc4C)s3)n2)cc1 | 4 | -19 | 15 | -11
Nc1nc(NC(=O)c2ccccc2)nn1-c1ccccc1 | 4 | 7 | 12 | -4
O=C(N=Nc1c(O)n(C2OC(=O)c3ccccc32)c2ccccc12)c1ccco1 (configuration not stated) | 7 | 52 | 26 | 31*
Fc1ccccc1-c1nc2ccccc2[nH]1 | -1 | -3 | 4 | -6
Cc1ccc(C(=O)NC2CCCCNC2=O)cc1 (configuration not stated) | 90* | -2 | 14 | -7
COc1ccc(CNC(=O)CCCn2c(=S)[nH]c3cc4c(cc3c2=O)OCO4)cc1 | x | x | 1 | x
CC(c1ccon1)N(C)C(=O)c1ccc2nc(Cc3cccc(Cl)c3)oc2c1 (configuration not stated) | x | x | -5 | x
O=C(COc1ccccc1[N+](=O)[O-])N(Cc1ccco1)C1CCS(=O)(=O)C1 (configuration not stated) | x | x | 4 | x
NC(=O)CC(NC(=O)c1cccc(Br)c1)c1ccc(N2CCN(c3ccc(F)cc3)CC2)c([N+](=O)[O-])c1 (configuration not stated) | x | x | 1 | x
NS(=O)(=O)c1ccc(NCc2ccccc2OCc2ccccc2F)cc1 | 10 | 82* | -9 | -9
CCCCC1CC1C(=O)Nc1ccc(OC)c(OC)c1 (configuration not stated) | 1 | 8 | -1 | -4
Cc1noc(C)c1COC(=O)[C@H](C)NS(=O)(=O)c1ccc(Cl)c(Cl)c1 | 2 | 5 | 11 | -28
COc1ccc(N(C(=O)c2ccco2)C(C(=O)NC2CCCC2)c2ccc(OC)c(OC)c2)cc1 (configuration not stated) | x | x | 5 | x
Oc1ccc(/C=N/N=C/c2ccc(O)c(O)c2)cc1O | x | x | 31 | x
CC(C)(C)c1cc(C(=O)N/N=C/c2ccco2)n[nH]1 | 0 | 6 | -4 | -9
CCN1C(c2ccccc2)=C(c2ccccc2)S/C1=C/C=C1\SC(=S)N(C)C1=O | 1 | 5 | -6 | 42*
SMILES | eIF4E 4G PPI | 14-3-3 Bad inh | SUMO HTRF inh | p47phox inh
Nc1ccc(N2CCCCCC2)cc1 | 3 | 80*[fluorescence artefact?] | 62* | 20
C[C@@H](CN1C(=O)C(=O)NC[C@@H]1C)NC(=O)CC12CC3CC(CC(C3)C1)C2 | x | x | 9 | x
COc1cccc(/C(C#N)=C/c2c(-c3ccc(Cl)cc3)nc3c(C)cccn23)c1 | 8 | 71* | -12 | -10
O=C(N=Nc1c(O)[nH]c2ccccc12)c1cc(NS(=O)(=O)c2cccs2)cc(NS(=O)(=O)c2cccs2)c1 | 12 | 80* | 32 | -57
Nc1cc(Cl)ccc1N1C(=O)CCC1=O | 6 | -2 | 9 | 31*
Cc1nn2cc(-c3ccccc3)nc2[nH]c1=O | 3 | 5 | 68* | -7
Cn1ncc([N+](=O)[O-])c1C(=O)n1nnc2ccccc21 | -1 | -4 | 6 | 10
N/C(=N\OC(=O)c1ccc(Cl)cc1)c1[nH]ncc1Br | 1 | -2 | -8 | -8
Cc1ccc2[nH]c(=O)c(CN(CCCN(C)C)C(=O)Nc3ccc(F)cc3)cc2c1 | 0 | 6 | -9 | 4
O=S(=O)(NNc1nccc(C(F)(F)F)n1)c1cccc(Cl)c1Cl | 5 | -3 | 4 | -5
COc1ccc(C2C(C(C)=O)=C(O)C(=O)N2c2cccnc2)cc1OC (configuration not stated) | 2 | 14 | -1 | -7

Bioassay records (PubChem)
